Nine compounds from PubChem BioAssay (NCI) can be followed below.

Some test systems named below: HCT-15 colon; HT29 colon; SNB-19 CNS; U251 CNS; PC-3 prostate; SK-MEL-5 melanoma; UACC-62 melanoma; SK-MEL-28 melanoma; EKVX NSCLC; SN12C renal; UO-31 renal; TK-10 renal; ACHN renal; CAKI-1 renal; A498 renal; MOLT-4 leukemia; SK-MEL-2 melanoma; CCRF-CEM leukemia; LOX IMVI melanoma.
Holding throughout (assay): NCI-60 one-dose screen, 48 h (100 = growth as untreated, 0 = no growth, -100 = all killed)
Holding throughout (conditions): 10 µM unless noted

The panel holds about 83,000 compounds, 20% with a hit somewhere; the sample as a whole holds those more often.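 Plates (96-well) were seeded with cells, treated with compound at one concentration, and incubated for 48 hours before percent growth was determined.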 Unmarked numbers belong to inactive results. Activity calls are given as the source filed them. The calls were made as follows: active = growth percent below 10; inactive = the rest.

For `COc1ccc(NC(=O)c2cc(OC)c(OC)c(OC)c2)cc1O`, the growth in the test with HCT-15 colon is 35%; in the test with HT29 colon, 10.7%; in the test on SNB-19 CNS it was 52.1%; with U251 CNS, 40.4%; in the test on PC-3 prostate, 25.9%; with SK-MEL-5 melanoma, 22.8%. For the same compound, the growth in the test with UACC-62 melanoma is 30.8%; with SK-MEL-28 melanoma, 56%; in the test on EKVX NSCLC, 97.1%; in the test with SN12C renal it was 43.4%; in the test on UO-31 renal, 66.8%; with TK-10 renal, 88.9%. In addition, the growth in the test with ACHN renal was 57.6%; in the test on CAKI-1 renal it was 46.8%; in the test with A498 renal, 46%; with MOLT-4 leukemia, 64.4%.
On to `CCC1=CCC[C@@]2(C)CCC[C@@]3(C)CCCC(C)(C)[C@]1([O-])[O+]32`, for which the growth in the test with HCT-15 colon was 108%; in the test on HT29 colon it was 102%; in the test with SNB-19 CNS, 102%; in the test on U251 CNS it was 103%; in the test on PC-3 prostate, 96.5%; in the test on SK-MEL-5 melanoma, 101%. Moreover, the growth is 103% in the test with UACC-62 melanoma; 110% in the test with SK-MEL-2 melanoma; 106% in the test with SN12C renal; 100% in the test on UO-31 renal; 109% in the test on TK-10 renal; 105% with ACHN renal. For the same compound, the growth was 94.7% in the test with CAKI-1 renal, 83.3% in the test on A498 renal, 127% with CCRF-CEM leukemia and 104% in the test with MOLT-4 leukemia.
With `COc1ccc(C(=O)N2NC(=O)/C(=C/c3ccccc3F)N=C2c2ccccc2)cc1`, the growth with HCT-15 colon is 112%; in the test with HT29 colon it was 113%; in the test on SNB-19 CNS, 99%; in the test with U251 CNS, 96.7%; in the test with PC-3 prostate, 104%; with SK-MEL-5 melanoma, 113%. The growth was 102% in the test with UACC-62 melanoma; 112% in the test with SK-MEL-28 melanoma; 103% with EKVX NSCLC; 99% in the test on SN12C renal; 89.8% with UO-31 renal; 108% in the test with TK-10 renal. In addition, the growth was 122% with ACHN renal, 98.9% with CAKI-1 renal, 104% in the test with A498 renal and 109% with MOLT-4 leukemia.
As for `CSc1nc2c(c(=O)[nH]1)C(c1ccc(C)cc1)C=C(C(=O)O)N2` (stereo not given), the growth in the test on HCT-15 colon was 105%; in the test with HT29 colon, 118%; in the test with SNB-19 CNS it was 133%; in the test on U251 CNS, 109%; in the test on PC-3 prostate, 109%; in the test with SK-MEL-5 melanoma it was 102%. The growth in the test on UACC-62 melanoma is 129%; with SK-MEL-28 melanoma, 99.9%; in the test on SK-MEL-2 melanoma it was 120%; in the test with SN12C renal, 120%; in the test with UO-31 renal it was 88.1%; in the test on TK-10 renal it was 118%. The growth with ACHN renal was 106%; with CAKI-1 renal, 88.6%; in the test with A498 renal it was 93.1%; in the test on MOLT-4 leukemia it was 119%.
For `CCCCN(CCCC)c1ccc(C(=N)c2ccc(N(CCCC)CCCC)cc2)cc1`, the growth in the test on HCT-15 colon is -91.9% (active); in the test with HT29 colon, -81.1% (active); in the test on SNB-19 CNS it was -82.8% (active); in the test on U251 CNS, -92.9% (active); in the test on SK-MEL-5 melanoma it was -97% (active); in the test on UACC-62 melanoma, -81.6% (active). For the same compound, the growth was -97.2% (active) in the test on LOX IMVI melanoma; 9.39% (active) with SK-MEL-28 melanoma; -79.1% (active) in the test on SK-MEL-2 melanoma; -13.9% (active) with EKVX NSCLC; -94.1% (active) with SN12C renal; -71.1% (active) with UO-31 renal. For the same compound, the growth with TK-10 renal was -83.9% (active); in the test with ACHN renal, -100% (active); in the test with CAKI-1 renal it was -37.6% (active).
As to `COc1cc(-c2nn(-c3cccc(NC(=O)Nc4cccc(C(F)(F)F)c4)c3)cc2-c2ccncc2)ccc1Cl`, the growth is 5.28% (active) in the test on HCT-15 colon; -64% (active) with HT29 colon; 23.5% in the test with SNB-19 CNS; -82.2% (active) in the test with U251 CNS; -23% (active) with PC-3 prostate; -97.8% (active) in the test with SK-MEL-5 melanoma. For the same compound, the growth is -76.1% (active) in the test with UACC-62 melanoma; -18.6% (active) with SK-MEL-28 melanoma; -71.2% (active) with SK-MEL-2 melanoma; 7.22% (active) in the test on SN12C renal; 7.94% (active) in the test on UO-31 renal; 2.65% (active) in the test on TK-10 renal. Also, the growth in the test on ACHN renal was 6.54% (active); in the test on CAKI-1 renal, 11.5%; in the test with A498 renal, -5.17% (active); with CCRF-CEM leukemia, -9.68% (active); with MOLT-4 leukemia, -26.3% (active).
On to `C/C=C(\C)C(C(=O)NC1CCCCC1)N(C(=O)C1CCc2cc(F)ccc2O1)c1ccc(Cl)cc1` (stereo not given), for which the growth in the test on HCT-15 colon is 101%; with HT29 colon, 98.7%; in the test on SNB-19 CNS it was 97.8%; in the test on U251 CNS it was 102%; in the test on PC-3 prostate, 94.5%; in the test with SK-MEL-5 melanoma, 97.2%. Further, the growth with UACC-62 melanoma is 92.3%; in the test on SK-MEL-2 melanoma, 103%; with EKVX NSCLC, 94.2%; with SN12C renal it was 106%; in the test on UO-31 renal, 92.6%; in the test on TK-10 renal, 96.2%. Further, the growth in the test on ACHN renal is 115%; in the test on A498 renal it was 109%; in the test with CCRF-CEM leukemia it was 101%; in the test with MOLT-4 leukemia, 95.4%.
For the compound `O=C(O)C1CCCCN1c1nc(Cl)nc(Cl)n1` (stereo not given), the growth in the test with HCT-15 colon is 102%; in the test with HT29 colon, 106%; with SNB-19 CNS, 102%; with U251 CNS, 104%; in the test on PC-3 prostate, 99.3%; in the test with SK-MEL-5 melanoma, 97.3%. Moreover, the growth with UACC-62 melanoma was 99.8%; in the test with SK-MEL-2 melanoma, 104%; with EKVX NSCLC, 99.8%; in the test on SN12C renal it was 103%; in the test with UO-31 renal, 98.1%; in the test with TK-10 renal, 103%. The growth is 113% in the test on ACHN renal, 90% with A498 renal, 105% in the test on CCRF-CEM leukemia and 104% with MOLT-4 leukemia.
Consider `COc1ccc(OC)c(/C=C2\Oc3cc(OCCCN4CCCC4)ccc3C2=O)c1`, for which the growth with HCT-15 colon is 20%; with HT29 colon, 10.3%; with SNB-19 CNS it was 82.1%; with U251 CNS it was 74.2%; with PC-3 prostate it was 82.9%; with UACC-62 melanoma it was 95.9%. Besides, the growth with LOX IMVI melanoma is 12%; in the test on SK-MEL-28 melanoma it was 87.4%; in the test with SK-MEL-2 melanoma it was 104%; with EKVX NSCLC, 80.4%; with SN12C renal, 76.2%; in the test on UO-31 renal, 56.7%. Also, the growth with TK-10 renal was 99.8%; in the test on ACHN renal it was 78.2%; with CAKI-1 renal, 82%; in the test on CCRF-CEM leukemia, 50.8%; with MOLT-4 leukemia, 54.8%.
